# Inconclusive results are not listed. The source made the active and inactive calls. The calls were made as follows: active = hit-call score of the fitted dose curve at least 0.9, where 1 is the maximum; inconclusive = response in the unintended direction; inactive = score below 0.9.
# Read-out: sulfotransferase (SULT2A), SULT2A1 (gene 6822)
# Test: CLD_SULT2A_24hr: CellzDirect (CLD) Gene Expression Assay for sulfotransferase (SULT2A) at 24 hours (AID 2283694);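 as to AC50: potency for increased SULT2A1 mRNA level as induction over DMSO baseline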
# Description: CLD_24hr is a cell-based, multiplexed-readout assay that uses hepatocyte, a human liver primary cell, with measurements taken at 24 hours after chemical dosing in a 96-well plate.CLD_SULT2A_24hr is one of 16 assay component(s) measured or calculated from the CLD_24hr assay. It is designed to make measurements of mRNA induction, a form of inducible reporter, as detected with chemiluminescence signals by Quantitative Nuclease Protection Assay (qNPA) technology.Data from the assay component CLD_SULT2A_24hr was analyzed at the endpoint, CLD_SULT2A_24hr, in the positive analysis fitting direction relative to DMSO as the negative control and baseline of activity. Using a type of inducible reporter, gain-of-signal activity can be used to understand changes in the reporter gene as they relate to the gene SULT2A1. Furthermore, this assay endpoint can be referred to as a primary readout. To generalize the intended target to other relatable targets, this assay endpoint is annotated to the transferase intended target family, where subfamily is sulfotransferase.
# Human hepatocyte cultures were treated daily for two consecutive days with fresh dosing solutions containing appropriate concentrations of the 320 ToxCast chemicals (chemical identities were blinded to CellzDirect and other ToxCast collaborators), vehicle control (0.2% DMSO), and positive control inducers as summarized in Table 1. Due to the large number of treatment groups and chemicals examined, the ToxCast chemicals were divided into two groups (spanning two independent cultures of hepatocytes from separate donor preparations (Hu778: ToxCast plates 1 and 2; Hu776: ToxCast plates 3 and 4). Each preparation of human hepatocyte cultures was treated with respective vehicle control, medium only control, set of six positive controls/reference chemicals for the five hepatic receptor pathways, and a subset of eight of the ToxCast chemicals (indoxacarb, pyrithiobac-sodium, norflurazon, cyhalofop-butyl, methomyl, thiram, acetochlor, and propiconazole). These replicate data, coupled with internal replicates designed within the blinded ToxCast chemical library, provided additional data to evaluate interindividual differences between hepatocyte preparations and their potential impact on chemical profiles.Cell morphology and integrity were evaluated using phase-contrast microscopy as an indicator of hepatocyte cell health (Tyson & Green, 1987). Cultures for each treatment group (i.e., media, vehicle [0.2% DMSO], positive control inducers [multiple concentrations], and the ToxCast chemicals [multiple concentrations]) were observed and cell morphology was assessed relative to vehicle control cultures at each harvest time point (0, 6, 24, or 48 h). […] Images were evaluated at the conclusion of the study to assess changes in cell integrity and account for the effects of chemical exposure on uncharacteristic changes in concentration-dependent gene expression profiles. The results from these determinations of apparent cytotoxicity were annotated (yes/no) alongside the corresponding qNPA data for reference.At the conclusion of each treatment period, hepatocyte cultures (96-well) were washed with 1 volume of HBSS, lysed by addition of 25 ul ArrayPlate lysis buffer (HTG, Tucson, AZ), and 70 ul/well of Denaturation Oil, denatured by incubation at 95C for 10 min, and frozen at approximately -70C until analysis by nuclease protection assay (qNPA) (Roberts et al., 2007). For qNPA analysis, cell lysates were thawed at 50C for approximately 30 min, qNPA probes were added, and samples were incubated at 95C for 10 min to begin the detection process by denaturing the target RNA, dissociating the duplexes and secondary structure hybridization. At the conclusion of the hybridization period, S1 nuclease reagent was added to each sample to digest all nonprotected nucleotides at 50C for 60-90 min. […]
Compound,outcome,AC50
CCOP(=O)(OCC)Oc1nc(Cl)c(Cl)cc1Cl,inactive,
CC(C)C1(C)N=C(c2ncccc2C(=O)O)NC1=O (stereo not given),inactive,
Nc1c(Cl)c(Cl)nc(C(=O)O)c1Cl,inactive,
Clc1cccc(C(Cl)(Cl)Cl)n1,inactive,
CC(C)=CC1C(C(=O)OCc2coc(Cc3ccccc3)c2)C1(C)C (stereo not given),inactive,
COC(=O)NS(=O)(=O)c1ccc(N)cc1,inactive,
CC(C)Nc1nc(Cl)nc(NC(C)C)n1,inactive,
CC(C)(C)C(=O)C(Oc1ccc(Cl)cc1)n1cncn1 (stereo not given),inactive,
CC1(C)CCC(=Cc2ccc(Cl)cc2)C1(O)Cn1cncn1 (stereo not given),inactive,
COC(=O)N(C(=O)N1CO[C@@]2(C(=O)OC)Cc3cc(Cl)ccc3C2=N1)c1ccc(OC(F)(F)F)cc1,inactive,
CC1(C)C(C(=O)OC(C#N)c2cccc(Oc3ccccc3)c2)C1(C)C (stereo not given),inactive,
CO/N=C(/C1=NOCCO1)c1ccccc1Oc1ncnc(Oc2ccccc2Cl)c1F,inactive,
O=c1n(Cl)c(=O)n(Cl)c(=O)n1Cl,inactive,
CC(C)N1C(=O)N(c2ccccc2)CSC1=NC(C)(C)C,inactive,
O=C(O)c1c(Cl)ccc2cc(Cl)cnc12,inactive,
CCCN(CC)CC1COC2(CCC(C(C)(C)C)CC2)O1 (stereo not given),,3.97 µM (active)
CCN(CC)c1nc(C)cc(OP(=S)(OC)OC)n1,inactive,
Cn1c(-c2ccccc2)cc(-c2ccccc2)[n+]1C,,8.08 µM (active)
OC(c1ccc(Cl)cc1)(c1ccc(Cl)cc1)C(Cl)(Cl)Cl,,20 µM (active)
CCNP(=S)(OC)O/C(C)=C/C(=O)OC(C)C (stereo not given),inactive,

Compound,outcome,AC50
COc1cc(OC)nc(NC(=O)NS(=O)(=O)c2ncccc2OCC(F)(F)F)n1,inactive,
COCC(C)N(C(=O)CCl)c1c(C)csc1C (stereo not given),inactive,
CC1(C)C(C=C(Cl)Cl)C1C(=O)OC(C#N)c1cccc(Oc2ccccc2)c1 (stereo not given),inactive,
COC(=O)NC(=S)Nc1ccccc1NC(=S)NC(=O)OC,inactive,
O=C(Nc1ccccc1-c1ccc(Cl)cc1)c1cccnc1Cl,inactive,
CCCC(=NOCC)C1=C(O)CC(CC(C)SCC)CC1=O (stereo not given),inactive,
CCN(CC)C(=O)C(C)Oc1cccc2ccccc12 (stereo not given),inactive,
CCCCOCN(C(=O)CCl)c1c(CC)cccc1CC,inactive,
C=C(C)CN(CC)c1c([N+](=O)[O-])cc(C(F)(F)F)cc1[N+](=O)[O-],inactive,
CCOC(=O)C(C)OC(=O)c1cc(Oc2ccc(C(F)(F)F)cc2Cl)ccc1[N+](=O)[O-] (stereo not given),,3.51 µM (active)
COc1ccc(-c2ccccc2)cc1NNC(=O)OC(C)C,,33.5 µM (active)
CCOP(=S)(OCC)Oc1nc(Cl)n(C(C)C)n1,inactive,
CCSC(=O)N1CCCCCC1,inactive,
CN=C=S,inactive,
CCCCC(C#N)(Cn1cncn1)c1ccc(Cl)cc1 (stereo not given),inactive,
CC(C)NC(=O)N1CC(=O)N(c2cc(Cl)cc(Cl)c2)C1=O,inactive,
CCOc1nc(F)cc2nc(S(=O)(=O)Nc3c(Cl)cccc3Cl)nn12,,5.51 µM (active)
COCC(=O)N(c1c(C)cccc1C)C(C)C(=O)OC (stereo not given),inactive,
CC(C)Oc1cccc(NC(=O)c2ccccc2C(F)(F)F)c1,inactive,
COP(=O)(OC)O/C(C)=C/C(=O)N(C)C,inactive,
